This passage reports growth inhibition results from PubChem BioAssay (NCI).

Test [1] can be described thus: NCI Yeast Anticancer Drug Screen. Data for the rad50 strain (AID 155).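 Further: 0% = growth of vehicle-only cultures of the same strain.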 To be noted: S. cerevisiae rad50 strain growth inhibition, stronger effect = higher value. Put shortly: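 Readout: growth inhibition relative to vehicle-treated cultures. Compound exposure was carried out in a genetically defined yeast strain deficient in DNA damage repair.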
Test [2] in a line: NCI Yeast Anticancer Drug Screen. Data for the mec2-1 strain (AID 157). To be noted: S. cerevisiae mec2-1 strain, stronger effect = higher value. In short, it runs like this:
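Mutant yeast (mec2-1) grown with compound; growth inhibition relative to vehicle control reported.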

A short description of test [3]: NCI Yeast Anticancer Drug Screen. Data for the sgs1 mgt1 strain (AID 161).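 Further: 0% = growth of cultures given vehicle only.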 To be noted: S. cerevisiae sgs1 mgt1 strain, stronger effect = higher value. Put shortly:
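Growth of a repair-deficient yeast mutant was monitored after compound treatment and expressed as inhibition relative to vehicle-treated cultures.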

Test [4] can be described thus: NCI Yeast Anticancer Drug Screen. Data for the cln2 rad14 strain (AID 165).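 Further: 0% = growth equal to vehicle treated cultures.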 The note with it: S. cerevisiae cln2 rad14 strain, stronger effect = higher value. Put shortly: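 Readout is yeast growth inhibition versus vehicle-treated controls, using a strain with cln2 and rad14 alterations exposed to compound.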
Test [5] in a line: NCI Yeast Anticancer Drug Screen. Data for the bub3 strain (AID 167). To be noted: S. cerevisiae bub3 mutant strain, stronger effect = higher value. Put shortly:
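Readout: yeast growth inhibition, expressed relative to vehicle-only wells. The test organism is a mutant strain from a panel with lesions in DNA repair or checkpoint genes.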

Test [6] is described as follows: NCI Yeast Anticancer Drug Screen. Data for the mlh1 rad18 strain (AID 175). To be noted: S. cerevisiae mlh1 rad18 strain growth inhibition, stronger effect = higher value. In short, it runs like this: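 Genetically defined yeast (DNA repair-deficient) exposed to compounds; growth inhibition determined relative to vehicle.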
The mark [7] stands for this setting: at 5.0 µM (retest, dose inferred, filed as 0.5).
Where [8] appears, read: at 50.0 µM (retest, dose inferred, filed as 5.0).

Structures are written as SMILES. The panel holds about 79,000 compounds, 15% with a hit somewhere; the sample as a whole holds those more often. A number with no mark means an inactive call. Activity calls are given as the source filed them. No stated cut-off is given here; in the data, active means growth inhibition above about 70%; inactive means the rest.

As to `C/C=C1/C=CC2c3[nH]c4ccccc4c3CCN2C1` (stereo unspecified), the growth inhibition in test [1] (setting [7]) was -152%; in test [1] (setting [8]), -150%; in test [1] (at 50.0 µM), 5.35%; in test [2] (setting [7]), -51%; in test [2] (setting [8]), -57%; in test [2] (at 50.0 µM) it was -0.8%. The growth inhibition in test [3] (setting [7]) is -62%; in test [3] (setting [8]) it was -67%; in test [3] (at 50.0 µM), 2.95%; in test [4] (setting [7]), -62%; in test [4] (setting [8]), -72%; in test [4] (at 50.0 µM), 38%. The growth inhibition was -73% in test [5] (setting [7]); -81% in test [5] (setting [8]); -13.4% in test [5] (at 50.0 µM); -137% in test [6] (setting [7]); -107% in test [6] (setting [8]); 13% in test [6] (at 50.0 µM).
For the compound `COC(=O)NC1CCCCCCCCCCC1I` (stereo unspecified), the growth inhibition is -4% in test [1] (setting [7]); 97% (active) in test [1] (setting [8]); 98.5% (active) in test [1] (at 50.0 µM); 14% in test [2] (setting [7]); 99% (active) in test [2] (setting [8]); 82.3% (active) in test [2] (at 50.0 µM). The growth inhibition in test [3] (setting [7]) was -5%; in test [3] (setting [8]), 99% (active); in test [3] (at 50.0 µM) it was 17.1%; in test [4] (setting [7]), 19%; in test [4] (setting [8]), 99% (active); in test [4] (at 50.0 µM), -2.05%. The growth inhibition in test [5] (setting [7]) is -5%; in test [5] (setting [8]), 99% (active); in test [5] (at 50.0 µM) it was 3.35%; in test [6] (setting [7]), 5%; in test [6] (setting [8]) it was 98% (active); in test [6] (at 50.0 µM), 99% (active).
As for `CC(=O)Nc1ccc(C#N)c2ccccc12`, the growth inhibition was 43% in test [1] (setting [7]); 33% in test [1] (setting [8]); 40.4% in test [1] (at 50.0 µM); 42% in test [2] (setting [7]); 33% in test [2] (setting [8]); 35.8% in test [2] (at 50.0 µM). Besides, the growth inhibition in test [3] (setting [7]) was 0%; in test [3] (setting [8]), 29%; in test [3] (at 50.0 µM), 23.1%; in test [4] (setting [7]) it was 41%; in test [4] (setting [8]), 34%; in test [4] (at 50.0 µM), 7.4%. For the same compound, the growth inhibition in test [5] (setting [7]) is 21%; in test [5] (setting [8]), 44%; in test [5] (at 50.0 µM), 40.8%; in test [6] (setting [7]), 35%; in test [6] (setting [8]), 35%; in test [6] (at 50.0 µM) it was 19.4%.
On to `Cc1[nH]c(=O)[nH]c(=S)c1C(=O)NC1C2CCCCC2NC2CCCCC21` (stereo unspecified), for which the growth inhibition is 67% in test [1] (setting [7]); 96% (active) in test [1] (setting [8]); 75.5% (active) in test [1] (at 50.0 µM); 49% in test [2] (setting [7]); 97% (active) in test [2] (setting [8]); 83.3% (active) in test [2] (at 50.0 µM). Also, the growth inhibition in test [3] (setting [7]) is 49%; in test [3] (setting [8]), 97% (active); in test [3] (at 50.0 µM), 76.4% (active); in test [4] (setting [7]), 74% (active); in test [4] (setting [8]), 98% (active); in test [4] (at 50.0 µM), 85% (active). Moreover, the growth inhibition is 48% in test [5] (setting [7]); 97% (active) in test [5] (setting [8]); 77.8% (active) in test [5] (at 50.0 µM); 46% in test [6] (setting [7]); 96% (active) in test [6] (setting [8]); 71.9% (active) in test [6] (at 50.0 µM).
As for `COc1ccc(C2SC(C)C(=O)N2c2nc(-c3nc(-c4ccc(Cl)cc4)cs3)cs2)cc1` (stereo unspecified), the growth inhibition in test [1] (setting [7]) is 42%; in test [1] (setting [8]), 86% (active); in test [1] (at 50.0 µM), 45%; in test [2] (setting [7]), 17%; in test [2] (setting [8]), 99% (active); in test [2] (at 50.0 µM), 39.9%. Moreover, the growth inhibition in test [3] (setting [7]) was 5%; in test [3] (setting [8]), 92% (active); in test [3] (at 50.0 µM), 69.3%; in test [4] (setting [7]) it was 4%; in test [4] (setting [8]), 99% (active); in test [4] (at 50.0 µM) it was 83.5% (active). Besides, the growth inhibition in test [5] (setting [7]) was -17%; in test [5] (setting [8]), 99% (active); in test [5] (at 50.0 µM) it was 27.3%; in test [6] (setting [7]), 23%; in test [6] (setting [8]), 99% (active); in test [6] (at 50.0 µM) it was 77% (active).
As for `ICCCCSc1cc(-c2ccccc2)[o+]c2ccccc12`, the growth inhibition is 23% in test [1] (setting [7]); 92% (active) in test [1] (setting [8]); 93% (active) in test [1] (at 50.0 µM); 10% in test [2] (setting [7]); 51% in test [2] (setting [8]); 72.2% (active) in test [2] (at 50.0 µM). Further, the growth inhibition in test [3] (setting [7]) is 19%; in test [3] (setting [8]), 75% (active); in test [3] (at 50.0 µM), 75.2% (active); in test [4] (setting [7]) it was 1%; in test [4] (setting [8]), 49%; in test [4] (at 50.0 µM) it was 24.3%. The growth inhibition in test [5] (setting [7]) was 7%; in test [5] (setting [8]), 85% (active); in test [5] (at 50.0 µM), 75.4% (active); in test [6] (setting [7]), 11%; in test [6] (setting [8]), 71% (active); in test [6] (at 50.0 µM), 88.8% (active).
`Cc1cc2nc3n(c2cc1C)C(c1c(F)cccc1F)SC3` (stereo unspecified): the growth inhibition was 25% in test [1] (setting [7]); 24% in test [1] (setting [8]); -6.85% in test [1] (at 50.0 µM); 16% in test [2] (setting [7]); 12% in test [2] (setting [8]); -14.7% in test [2] (at 50.0 µM). In addition, the growth inhibition in test [3] (setting [7]) is 27%; in test [3] (setting [8]) it was 24%; in test [3] (at 50.0 µM) it was 9.1%; in test [4] (setting [7]), 12%; in test [4] (setting [8]), 23%; in test [4] (at 50.0 µM), -6.1%. The growth inhibition is 26% in test [5] (setting [7]); 25% in test [5] (setting [8]); 30.5% in test [5] (at 50.0 µM); 26% in test [6] (setting [7]); 22% in test [6] (setting [8]); -0.35% in test [6] (at 50.0 µM).
